Common to all, as to assay: DAPPL (digital affinity profiling via proximity ligation, sequencing); 10 mM Tris-HCl pH 7.5, 50 mM NaCl, 1 mM DTT, 4% glycerol, room temperature, 30 min; GST-TFs on glutathione beads, 16-mer random dsDNA library, 0.1% formaldehyde crosslink after washing; high values mean tight binding
Conditions in all cases: protein: recombinant; tags: N-terminal GST; dsDNA, one strand shown

In one assay the target is T1, FEV (Homo sapiens, UniProt Q99581 1-238).
T1 sequence: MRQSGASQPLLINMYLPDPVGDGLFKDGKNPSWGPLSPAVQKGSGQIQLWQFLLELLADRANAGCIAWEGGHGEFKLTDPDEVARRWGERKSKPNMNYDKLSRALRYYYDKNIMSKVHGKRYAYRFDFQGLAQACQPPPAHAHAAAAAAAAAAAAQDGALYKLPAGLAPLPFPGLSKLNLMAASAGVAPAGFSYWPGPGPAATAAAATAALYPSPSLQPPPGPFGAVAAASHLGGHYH
Summed up: (§1)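 Binding signal is given per hexamer as its read frequency for a factor divided by its frequency in the tag-only sample. GST-fused human transcription factors were expressed in yeast, captured on glutathione beads, barcoded with DNA and pooled with that sample, then incubated with 200 nmole of a 16-mer random double-stranded DNA library in Tris/NaCl/DTT/glycerol buffer for 30 min at room temperature. The pools were then washed, crosslinked, proximity-ligated, amplified by PCR and sequenced on an Illumina NextSeq500.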

For another assay, the target named is ETV5 (Homo sapiens, UniProt P41161 1-510). Summed up:
as §1

A further assay addresses T2, SPIC (Homo sapiens, UniProt Q8N5J4 1-248).
T2 sequence: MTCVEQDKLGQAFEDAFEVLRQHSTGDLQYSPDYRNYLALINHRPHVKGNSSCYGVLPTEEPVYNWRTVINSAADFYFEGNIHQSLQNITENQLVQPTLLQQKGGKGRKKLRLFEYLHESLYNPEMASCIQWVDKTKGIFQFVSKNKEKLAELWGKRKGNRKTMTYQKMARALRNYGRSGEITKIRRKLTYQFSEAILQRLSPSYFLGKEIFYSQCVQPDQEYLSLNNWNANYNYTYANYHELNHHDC
Summed up: as §1

Another assay addresses ELF4 (Homo sapiens, UniProt Q99607 1-663). Summed up: as §1
A further assay concerns the target T3, ELK4 (Homo sapiens, UniProt P28324-2 1-405).
T3 sequence: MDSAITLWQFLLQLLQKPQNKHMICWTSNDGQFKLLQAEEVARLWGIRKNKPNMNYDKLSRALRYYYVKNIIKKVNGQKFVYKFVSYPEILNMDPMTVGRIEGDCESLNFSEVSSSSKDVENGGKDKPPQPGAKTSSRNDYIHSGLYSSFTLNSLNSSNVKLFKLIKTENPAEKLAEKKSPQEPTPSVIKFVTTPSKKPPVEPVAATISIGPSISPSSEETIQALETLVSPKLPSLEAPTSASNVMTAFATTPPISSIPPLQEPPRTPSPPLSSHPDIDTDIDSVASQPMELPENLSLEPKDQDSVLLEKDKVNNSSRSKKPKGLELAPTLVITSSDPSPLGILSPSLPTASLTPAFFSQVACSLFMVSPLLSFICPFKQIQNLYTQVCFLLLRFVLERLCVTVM
Summed up: as §1

In a further assay the target is T4, ETV2 (Homo sapiens, UniProt O00321 1-342).
T4 sequence: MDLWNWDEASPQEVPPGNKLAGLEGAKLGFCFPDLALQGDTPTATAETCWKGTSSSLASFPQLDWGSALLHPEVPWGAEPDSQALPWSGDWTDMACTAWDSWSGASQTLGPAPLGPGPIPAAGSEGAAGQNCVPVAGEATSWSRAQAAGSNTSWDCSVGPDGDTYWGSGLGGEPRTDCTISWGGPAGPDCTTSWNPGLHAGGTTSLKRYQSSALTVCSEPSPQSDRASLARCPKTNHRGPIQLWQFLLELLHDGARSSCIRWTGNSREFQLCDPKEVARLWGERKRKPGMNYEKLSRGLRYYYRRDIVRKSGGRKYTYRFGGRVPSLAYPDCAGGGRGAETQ
Summed up:
as §1

A further assay addresses T5, ELF3 (Homo sapiens, UniProt P78545 1-371).
T5 sequence: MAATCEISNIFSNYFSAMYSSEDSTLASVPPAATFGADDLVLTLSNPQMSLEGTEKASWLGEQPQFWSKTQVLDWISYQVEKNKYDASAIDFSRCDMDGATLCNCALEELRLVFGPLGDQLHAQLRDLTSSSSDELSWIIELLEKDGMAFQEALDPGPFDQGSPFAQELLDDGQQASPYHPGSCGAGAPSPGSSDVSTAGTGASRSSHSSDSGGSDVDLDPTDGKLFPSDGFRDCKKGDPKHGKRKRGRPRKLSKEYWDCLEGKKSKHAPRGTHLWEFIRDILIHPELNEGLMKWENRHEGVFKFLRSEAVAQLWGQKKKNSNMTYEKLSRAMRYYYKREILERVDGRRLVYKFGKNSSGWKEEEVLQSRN
Summed up:
as §1

In the next assay the target is CRX (Homo sapiens, UniProt O43186 1-299). Summed up:
as §1

The target of another assay is ETV1 (Homo sapiens, UniProt P50549 1-477). Summed up:
as §1

Chain of ELF4 (Q99607 whole entry): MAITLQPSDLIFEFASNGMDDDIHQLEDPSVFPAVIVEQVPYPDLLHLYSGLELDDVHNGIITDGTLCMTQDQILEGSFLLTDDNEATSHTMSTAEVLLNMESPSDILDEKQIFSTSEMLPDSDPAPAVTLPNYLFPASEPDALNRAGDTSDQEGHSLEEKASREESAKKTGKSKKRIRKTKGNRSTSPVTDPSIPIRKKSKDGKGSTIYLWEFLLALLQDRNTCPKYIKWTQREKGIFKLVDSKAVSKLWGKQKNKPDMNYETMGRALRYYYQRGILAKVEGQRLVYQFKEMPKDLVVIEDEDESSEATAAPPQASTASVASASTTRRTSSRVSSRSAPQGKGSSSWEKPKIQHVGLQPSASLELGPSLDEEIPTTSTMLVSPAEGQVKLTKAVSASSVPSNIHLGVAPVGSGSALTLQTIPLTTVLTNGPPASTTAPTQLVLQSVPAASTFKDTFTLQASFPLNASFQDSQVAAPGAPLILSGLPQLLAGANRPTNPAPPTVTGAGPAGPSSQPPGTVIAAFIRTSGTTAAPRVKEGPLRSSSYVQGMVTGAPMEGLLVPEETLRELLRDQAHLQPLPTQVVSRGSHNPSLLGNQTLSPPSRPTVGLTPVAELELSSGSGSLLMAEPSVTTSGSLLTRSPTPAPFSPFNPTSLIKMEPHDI
Chain of CRX (O43186 whole entry): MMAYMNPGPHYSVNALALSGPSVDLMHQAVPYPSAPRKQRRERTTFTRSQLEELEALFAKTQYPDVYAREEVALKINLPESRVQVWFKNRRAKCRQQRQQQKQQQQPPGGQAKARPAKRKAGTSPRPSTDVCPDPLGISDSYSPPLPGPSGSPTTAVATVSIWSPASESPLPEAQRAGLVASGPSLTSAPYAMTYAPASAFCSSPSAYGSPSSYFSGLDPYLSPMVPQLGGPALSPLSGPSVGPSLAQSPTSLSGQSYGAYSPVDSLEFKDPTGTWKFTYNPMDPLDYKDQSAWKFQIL
Chain of ETV5 (P41161 whole entry): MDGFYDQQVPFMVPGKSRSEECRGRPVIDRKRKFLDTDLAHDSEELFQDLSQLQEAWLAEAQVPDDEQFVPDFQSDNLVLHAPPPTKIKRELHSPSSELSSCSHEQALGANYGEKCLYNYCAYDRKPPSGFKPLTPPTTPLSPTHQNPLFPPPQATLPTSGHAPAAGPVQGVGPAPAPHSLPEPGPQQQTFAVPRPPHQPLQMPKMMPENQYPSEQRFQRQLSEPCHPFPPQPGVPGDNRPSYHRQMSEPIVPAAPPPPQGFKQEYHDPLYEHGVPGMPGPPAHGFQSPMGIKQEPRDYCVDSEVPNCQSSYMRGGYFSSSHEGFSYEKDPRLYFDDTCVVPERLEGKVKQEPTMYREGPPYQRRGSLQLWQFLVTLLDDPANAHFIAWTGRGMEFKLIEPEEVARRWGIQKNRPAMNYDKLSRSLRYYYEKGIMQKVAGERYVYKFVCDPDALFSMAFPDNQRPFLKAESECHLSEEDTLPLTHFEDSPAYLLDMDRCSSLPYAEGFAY
Chain of ETV1 (P50549 whole entry): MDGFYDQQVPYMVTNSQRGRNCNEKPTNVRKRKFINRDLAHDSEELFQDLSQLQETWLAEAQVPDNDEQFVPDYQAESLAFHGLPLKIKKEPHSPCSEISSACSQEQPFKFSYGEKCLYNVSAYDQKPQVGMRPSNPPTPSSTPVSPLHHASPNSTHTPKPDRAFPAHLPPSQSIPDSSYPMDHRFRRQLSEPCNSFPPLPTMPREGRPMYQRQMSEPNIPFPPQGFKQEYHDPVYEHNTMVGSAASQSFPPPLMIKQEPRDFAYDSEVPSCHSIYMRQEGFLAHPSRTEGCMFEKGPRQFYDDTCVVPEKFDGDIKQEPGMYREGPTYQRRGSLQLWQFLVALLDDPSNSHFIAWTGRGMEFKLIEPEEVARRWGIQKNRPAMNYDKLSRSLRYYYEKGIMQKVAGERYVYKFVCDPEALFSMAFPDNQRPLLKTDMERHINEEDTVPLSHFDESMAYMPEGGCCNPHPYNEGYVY

Take CCCTTG: the binding signal was 1.16 fold enrichment (6-mer frequency, TF over GST control) in the assay with FEV; 1.11 fold enrichment (6-mer frequency, TF over GST control) in the assay with ETV5; 1.26 fold enrichment (6-mer frequency, TF over GST control) in the assay with SPIC; 1.25 fold enrichment (6-mer frequency, TF over GST control) with ELF4; 1.2 fold enrichment (6-mer frequency, TF over GST control) in the assay with ELK4; 1.23 fold enrichment (6-mer frequency, TF over GST control) with ETV2. The binding signal in the assay with ELF3 is 1.19 fold enrichment (6-mer frequency, TF over GST control); with CRX, 1.01 fold enrichment (6-mer frequency, TF over GST control); with ETV1 it was 1.19 fold enrichment (6-mer frequency, TF over GST control).
Take CTACGT: the binding signal with FEV is 1.28 fold enrichment (6-mer frequency, TF over GST control); in the assay with ETV5 it was 1.09 fold enrichment (6-mer frequency, TF over GST control); with SPIC, 1.17 fold enrichment (6-mer frequency, TF over GST control); in the assay with ELF4 it was 1.24 fold enrichment (6-mer frequency, TF over GST control); in the assay with ELK4, 1.24 fold enrichment (6-mer frequency, TF over GST control); in the assay with ETV2 it was 1.03 fold enrichment (6-mer frequency, TF over GST control). In addition, the binding signal with ELF3 is 1.01 fold enrichment (6-mer frequency, TF over GST control); in the assay with CRX it was 1.01 fold enrichment (6-mer frequency, TF over GST control); in the assay with ETV1, 1.3 fold enrichment (6-mer frequency, TF over GST control).
Turning to ACCCCG, the binding signal with FEV was 1.25 fold enrichment (6-mer frequency, TF over GST control); with ETV5, 1.27 fold enrichment (6-mer frequency, TF over GST control); with SPIC it was 1.38 fold enrichment (6-mer frequency, TF over GST control); with ELF4, 1.33 fold enrichment (6-mer frequency, TF over GST control); with ELK4 it was 1.29 fold enrichment (6-mer frequency, TF over GST control); in the assay with ETV2, 1.21 fold enrichment (6-mer frequency, TF over GST control). The binding signal with ELF3 is 1.22 fold enrichment (6-mer frequency, TF over GST control); with CRX, 1.02 fold enrichment (6-mer frequency, TF over GST control); with ETV1, 1.22 fold enrichment (6-mer frequency, TF over GST control).
Consider AACGGC, for which the binding signal was 1.17 fold enrichment (6-mer frequency, TF over GST control) in the assay with FEV; 1.29 fold enrichment (6-mer frequency, TF over GST control) with ETV5; 1.12 fold enrichment (6-mer frequency, TF over GST control) in the assay with SPIC; 1.24 fold enrichment (6-mer frequency, TF over GST control) with ELF4; 1.24 fold enrichment (6-mer frequency, TF over GST control) with ELK4; 1.21 fold enrichment (6-mer frequency, TF over GST control) in the assay with ETV2. Moreover, the binding signal in the assay with ELF3 is 1.12 fold enrichment (6-mer frequency, TF over GST control); with CRX it was 1.11 fold enrichment (6-mer frequency, TF over GST control); with ETV1, 1.17 fold enrichment (6-mer frequency, TF over GST control).
Take GGTGTT: the binding signal with FEV was 1 fold enrichment (6-mer frequency, TF over GST control); with ETV5, 1.09 fold enrichment (6-mer frequency, TF over GST control); with SPIC, 1.09 fold enrichment (6-mer frequency, TF over GST control); in the assay with ELF4 it was 1.09 fold enrichment (6-mer frequency, TF over GST control); in the assay with ELK4, 1.13 fold enrichment (6-mer frequency, TF over GST control); with ETV2, 1.13 fold enrichment (6-mer frequency, TF over GST control). In addition, the binding signal is 1.03 fold enrichment (6-mer frequency, TF over GST control) with ELF3; 1.01 fold enrichment (6-mer frequency, TF over GST control) with CRX; 1.04 fold enrichment (6-mer frequency, TF over GST control) in the assay with ETV1.
ACCTTG: the binding signal is 1.12 fold enrichment (6-mer frequency, TF over GST control) with FEV; 1.2 fold enrichment (6-mer frequency, TF over GST control) in the assay with ETV5; 1.17 fold enrichment (6-mer frequency, TF over GST control) in the assay with SPIC; 1.22 fold enrichment (6-mer frequency, TF over GST control) in the assay with ELF4; 1.21 fold enrichment (6-mer frequency, TF over GST control) in the assay with ELK4; 1.4 fold enrichment (6-mer frequency, TF over GST control) with ETV2. In addition, the binding signal with ELF3 was 1.29 fold enrichment (6-mer frequency, TF over GST control); with CRX, 1.03 fold enrichment (6-mer frequency, TF over GST control); with ETV1 it was 1.21 fold enrichment (6-mer frequency, TF over GST control).
On to TCAGCA, for which the binding signal with FEV is 1.02 fold enrichment (6-mer frequency, TF over GST control); with ETV5 it was 1.05 fold enrichment (6-mer frequency, TF over GST control); with SPIC, 1.1 fold enrichment (6-mer frequency, TF over GST control); in the assay with ELF4 it was 1.1 fold enrichment (6-mer frequency, TF over GST control); with ELK4 it was 1 fold enrichment (6-mer frequency, TF over GST control); with ETV2, 1.04 fold enrichment (6-mer frequency, TF over GST control). Further, the binding signal with ELF3 is 1.08 fold enrichment (6-mer frequency, TF over GST control); in the assay with CRX, 1.01 fold enrichment (6-mer frequency, TF over GST control); in the assay with ETV1, 1.11 fold enrichment (6-mer frequency, TF over GST control).

The values above are taken from article PMC7862700, “An all-to-all approach to the identification of sequence-specific readers for epigenetic DNA modifications on cytosine”.
